This is a sample that favours compounds with a hit; in the whole collection about 2.8% have one here.
WRN inhibitor: blocks human WRN helicase; Q14191; WRN helicase unwinding, fluorescent forked duplex, kinetic; Potency, µM (titrated, usually from 114 µM), hits mostly inhibitors; hit rate 0.46% among 360,000; AID 651768; further: nearly all actives have a fitted effect of over 55% in size
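Kinetic red-fluorescence monitoring (525/598 nm) tracks WRN helicase activity after 100 nM fluorophore-quencher forked duplex and 2 mM ATP are added to 20 nM enzyme pretreated 15 min at room temperature with compound.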
POLK inh: DNA polymerase kappa (human) inhibition; Q9UBT6; purified Pol kappa, fluorescent DNA synthesis assay, 10 min; Potency, µM (titrated, usually from 107 µM), hits mostly inhibitors; hit rate 0.53% among 400,000
Target sequence (Q9UBT6 whole entry, looked up): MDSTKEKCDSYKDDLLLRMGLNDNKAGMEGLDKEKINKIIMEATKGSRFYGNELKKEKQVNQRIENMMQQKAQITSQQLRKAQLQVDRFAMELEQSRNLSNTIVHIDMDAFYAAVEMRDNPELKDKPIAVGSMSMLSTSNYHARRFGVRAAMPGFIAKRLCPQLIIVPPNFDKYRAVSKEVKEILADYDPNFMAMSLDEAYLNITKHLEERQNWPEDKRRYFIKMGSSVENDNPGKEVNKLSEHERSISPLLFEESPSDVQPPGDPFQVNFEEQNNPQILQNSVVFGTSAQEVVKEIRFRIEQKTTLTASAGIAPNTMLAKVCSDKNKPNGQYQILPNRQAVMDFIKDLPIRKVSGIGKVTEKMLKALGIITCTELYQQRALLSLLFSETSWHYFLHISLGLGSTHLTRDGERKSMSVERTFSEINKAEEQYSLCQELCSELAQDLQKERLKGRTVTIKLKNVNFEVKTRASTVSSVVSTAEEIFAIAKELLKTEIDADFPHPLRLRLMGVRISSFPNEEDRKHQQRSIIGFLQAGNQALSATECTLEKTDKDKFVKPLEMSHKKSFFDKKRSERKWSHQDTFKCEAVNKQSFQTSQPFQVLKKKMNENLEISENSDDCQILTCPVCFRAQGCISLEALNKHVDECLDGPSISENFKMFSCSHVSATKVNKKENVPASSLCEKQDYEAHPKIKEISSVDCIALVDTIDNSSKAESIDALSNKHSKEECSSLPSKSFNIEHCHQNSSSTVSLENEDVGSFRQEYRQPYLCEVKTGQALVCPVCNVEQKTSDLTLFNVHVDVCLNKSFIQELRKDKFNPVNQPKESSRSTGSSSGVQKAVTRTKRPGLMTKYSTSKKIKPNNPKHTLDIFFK
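50 nM final substrate added after 15 min RT preincubation of 10 nM Pol kappa with compound; fluorescence read at 0 and 10 min.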
POLH inh: inhibitors of human DNA polymerase eta; Q9Y253; recombinant Pol eta, fluorescent DNA replication assay; Potency, µM (titrated, usually from 114 µM), most hits filed as inhibitors; hit rate 1.2% among 390,000
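Pol eta (10 nM) was preincubated with compounds for 15 min at room temperature, after which fluorescent replication substrate (50 nM final) was added to start the reaction. Fluorescence was read kinetically at 0 and 10 min.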
PI5P4Ka inh: blocks human PI5P4K alpha kinase activity | max response, % | hit rate 1.2% among 330,000 | P48426 | PI5P4Kalpha enzyme, ADP-Glo luminescence, 60 min; active compounds read low; active means max response of -50% or lower; inconclusive means between -30% and -50%; inactive means -30% or higher; further: value at the top dose of about 77 µM
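Enzyme plus substrate dispensed, test compounds pinned in, then ATP (5 microM final) added. After 60 min at RT, ADP-Glo reagent 1 for 45 min and reagent 2 for 30 min preceded luminescence imaging.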
POLB inh: DNA polymerase beta (human) inhibition | P06746 | Pol beta primer extension/strand displacement, fluorescence kinetic | Potency, µM (top dose mostly 114 µM), most hits filed as inhibitors | hit rate 1.3% among 340,000 | AID 485314
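Pol beta (10 nM) and compounds were preincubated 15 min at room temperature, then 50 nM substrate (final) started primer extension/strand displacement. Reads were taken at 0 and 10 min; concentration-response data were fitted to a four-parameter Hill equation.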
POLI inh: inhibitors of human DNA polymerase iota | Q9UNA4 | hit rate 1% among 390,000 | Potency, µM (titrated, usually from 115 µM), actives largely listed as inhibitors | Pol iota fluorescent replication assay, 10 min
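Pol iota at 10 nM preincubated 15 min with compounds at room temperature; reaction started with fluorescent substrate, 50 nM final. Fluorescence read kinetically at 0 and 10 min; buffer-only wells as negative control.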
A number is an active result; n = inactive; u = inconclusive; x = not tested or not shown; ! = a repeat was not active; [ ] = dose if it differs, or a comment. Unless noted, the call rests on the fitted dose curve; in most records, active means well fitted curve in the direction sought with a large enough effect; inconclusive means small, poorly fitted or top-dose-only effect, or another doubt; inactive means no such curve, though single readings can be large; an effect the other way counts as inactive or inconclusive.

SMILES	WRN inhibitor	POLK inh	POLH inh	PI5P4Ka inh	POLB inh	POLI inh
Cc1ccc(Cl)cc1NC(=O)Cn1c(=O)n(CCC(=O)NCc2ccc3c(c2)OCO3)c(=O)c2sccc21	x	n	n	x	14µM	n
Cc1cn2c(=O)cc(COc3ccccc3NC(=O)c3ccc(Cl)cc3)nc2s1	x	n	n	x	n	n
Cn1c2ccccc2c2ccc3c(c21)C(=O)C=CC3=O	u	n	u	-72	x	n
C[C@@H]1CN([C@H](C)CO)S(=O)(=O)c2ccc(C#Cc3ccccc3F)cc2O[C@@H]1CN(C)C(=O)Cc1ccccc1	n	x	n	n	x	x
Cc1cccc(C)c1NC(=O)CN(C)S(=O)(=O)c1ccc2c(c1)n(C)c(=O)c(=O)n2C	x	n	n	x	n	n
CCCCNC(=O)CCC(=O)NNc1nc2ccccc2c2nc(-c3ccccc3)nn12	n	n	n	n	89µM!	n
COc1cccc(O)c1O	x	3.2µM	x	x	x	x
Cc1ccc(S(=O)(=O)N(C)c2ccc(C(=O)NCc3ccccc3F)cc2)cc1	n	n	n	n	x	n
COc1cccc(/C=C/C(=O)OCC(=O)NCc2ccco2)c1	n	u	u	-53	45µM	u
COc1ccc(Cl)cc1-c1ccc(C(=O)O)s1	x	n	x	x	x	x
C/C(=N\NC(=O)c1ccccc1F)c1ccc2c(c1)Nc1ccccc1S2	n	n	n	n	n	n
O=C(O)CC1(CC(=O)Nc2ccccc2N2CCOCC2)CCCC1	n	n	n	n	10µM	n
Cc1cc(-c2csc(NC(=O)C3=COCCO3)n2)c(C)n1C	n[11.6 µM]	u	n	n	x	u
Cc1ccsc1C(=O)OCC(=O)NCc1ccco1	n	n	n	n	n	n
O=C(Cc1ccccc1)N/N=C/c1cc(Br)cc(Br)c1O	n	n	n	-57.2	n	n
COc1cc(=O)[nH]c(SCC(=O)Nc2nc3c(s2)CCCC3)n1	n	n	n	n	n	n
COc1cccc(NC(=O)N2CCN(c3nnnn3-c3ccccc3)CC2)c1	n	n	n	n	n	n
O=C(/C=C/c1ccco1)N1CCC(Cc2ccccc2)CC1	u	u	u	-57	u	40µM
Cc1ccc(-c2nnn3c2nc(NCCc2ccc(S(N)(=O)=O)cc2)c2ccccc23)cc1	n	n	n	n	5.01µM	n
CCOC(=O)c1ccccc1NC(=O)NC(C)c1c(-n2cccc2)sc(C)c1C (stereo unspecified)	x	n	x	x	n	n
O=C(N/N=C/C(Br)=C\c1ccccc1)c1ccc2nc[nH]c2c1	n	n	u	n	13µM	u
CCC(Sc1nc2ccccc2c2nc(CCc3c(C)n[nH]c3C)nn12)C(=O)Nc1ccc(OC)cc1 (stereo unspecified)	x	n	u	x	u	u
N#Cc1c(-c2cccnc2)c2c([nH]c1=S)CCCC2	n	n	n	-95	n	u
CC1(C)CC(=O)C2=C(C1)OC1=C(C(=O)CC(C)(C)C1)C2c1ccccc1Cl	n	x	n	n	x	x
COc1ccccc1C(=O)Nc1ccccc1OCc1cc(=O)n2c(C)csc2n1	x	n	n	x	n	n
CSc1ncc(C(=O)Nc2ccc(C)c(Cl)c2)c(-c2ccccc2)n1	x	n	n	x	u	n
O=C(/C=C/c1ccncc1)c1ccc(NC(=O)c2ccccc2F)cc1	u	n	n	n	15.8µM	u
CC(=O)c1ccc(NC(=O)Cn2cnc(S(=O)(=O)N3CCc4ccccc43)c2)cc1	n	n	n	n	n	u
Cc1c(C(=O)O)sc2nc(SCC(=O)Nc3ccc(S(=O)(=O)NC(C)(C)C)cc3)[nH]c(=O)c12	n	n	n	-86	n	n
COC(=O)c1cc(C)nc2c1c(=O)nc(SCc1ccccc1C)n2C1CC1	x	n	n	x	n	n
